PubChem BioAssay (NCATS)
Records with an inconclusive call do not appear. The source made the active and inactive calls. The call rests on the fitted dose curve; in most records, active means well fitted curve in the direction sought with a large enough effect; inconclusive means small, poorly fitted or top-dose-only effect, or another doubt; inactive means no such curve, though single readings can be large; an effect the other way counts as inactive or inconclusive.

Experiments:
[1] = target: Rap guanine nucleotide exchange factor 3 (Homo sapiens) (UniProt O95398); experiment: Confirmatory qHTS for agonist of cAMP-regulated guanine nucleotide exchange factor 3 (EPAC1) (AID 1645881);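 further: EPAC1 catalysed release of BODIPY-GDP from Rap1B seen as fluorescence loss; 100% = effect of cAMP agonist control; nearly all actives have a fitted effect of over 75% in size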
Sequence of Rap guanine nucleotide exchange factor 3 (Homo sapiens) (O95398 whole entry, looked up): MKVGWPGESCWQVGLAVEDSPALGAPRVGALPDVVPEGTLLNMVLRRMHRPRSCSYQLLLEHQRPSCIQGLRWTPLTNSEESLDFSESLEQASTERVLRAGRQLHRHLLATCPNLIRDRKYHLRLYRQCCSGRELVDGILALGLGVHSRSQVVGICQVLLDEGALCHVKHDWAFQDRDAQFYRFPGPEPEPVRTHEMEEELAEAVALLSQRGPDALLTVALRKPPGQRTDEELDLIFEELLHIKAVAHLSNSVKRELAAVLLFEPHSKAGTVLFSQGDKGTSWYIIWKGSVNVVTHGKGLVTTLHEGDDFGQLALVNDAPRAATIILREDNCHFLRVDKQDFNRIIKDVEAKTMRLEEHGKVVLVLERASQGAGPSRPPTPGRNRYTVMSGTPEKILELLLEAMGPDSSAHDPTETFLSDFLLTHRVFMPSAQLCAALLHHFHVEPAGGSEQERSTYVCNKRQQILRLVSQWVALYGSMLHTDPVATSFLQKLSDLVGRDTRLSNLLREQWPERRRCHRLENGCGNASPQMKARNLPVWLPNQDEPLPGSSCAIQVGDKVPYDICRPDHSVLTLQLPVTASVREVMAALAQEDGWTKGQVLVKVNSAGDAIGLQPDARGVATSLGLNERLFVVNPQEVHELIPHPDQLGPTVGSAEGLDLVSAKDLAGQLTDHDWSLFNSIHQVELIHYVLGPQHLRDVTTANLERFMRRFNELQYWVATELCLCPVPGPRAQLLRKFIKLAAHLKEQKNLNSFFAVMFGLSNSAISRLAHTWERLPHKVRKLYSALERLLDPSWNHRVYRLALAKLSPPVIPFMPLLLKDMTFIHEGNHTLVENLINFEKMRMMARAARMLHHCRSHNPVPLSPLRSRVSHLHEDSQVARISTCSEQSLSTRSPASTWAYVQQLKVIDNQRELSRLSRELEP

[2] = target: Rap guanine nucleotide exchange factor 4 (Homo sapiens) (UniProt Q8WZA2); experiment: Confirmatory qHTS for agonist of cAMP-regulated guanine nucleotide exchange factor 4 (EPAC2) (AID 1645884);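 further: nucleotide exchange releases bodipy-GDP from Rap1 and this lowers its fluorescence; on the % scale 0 is the no-effect control and ±100 the full control effect; nearly all actives have a fitted effect of over 65% in size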
Sequence of Rap guanine nucleotide exchange factor 4 (Homo sapiens) (Q8WZA2 whole entry, looked up): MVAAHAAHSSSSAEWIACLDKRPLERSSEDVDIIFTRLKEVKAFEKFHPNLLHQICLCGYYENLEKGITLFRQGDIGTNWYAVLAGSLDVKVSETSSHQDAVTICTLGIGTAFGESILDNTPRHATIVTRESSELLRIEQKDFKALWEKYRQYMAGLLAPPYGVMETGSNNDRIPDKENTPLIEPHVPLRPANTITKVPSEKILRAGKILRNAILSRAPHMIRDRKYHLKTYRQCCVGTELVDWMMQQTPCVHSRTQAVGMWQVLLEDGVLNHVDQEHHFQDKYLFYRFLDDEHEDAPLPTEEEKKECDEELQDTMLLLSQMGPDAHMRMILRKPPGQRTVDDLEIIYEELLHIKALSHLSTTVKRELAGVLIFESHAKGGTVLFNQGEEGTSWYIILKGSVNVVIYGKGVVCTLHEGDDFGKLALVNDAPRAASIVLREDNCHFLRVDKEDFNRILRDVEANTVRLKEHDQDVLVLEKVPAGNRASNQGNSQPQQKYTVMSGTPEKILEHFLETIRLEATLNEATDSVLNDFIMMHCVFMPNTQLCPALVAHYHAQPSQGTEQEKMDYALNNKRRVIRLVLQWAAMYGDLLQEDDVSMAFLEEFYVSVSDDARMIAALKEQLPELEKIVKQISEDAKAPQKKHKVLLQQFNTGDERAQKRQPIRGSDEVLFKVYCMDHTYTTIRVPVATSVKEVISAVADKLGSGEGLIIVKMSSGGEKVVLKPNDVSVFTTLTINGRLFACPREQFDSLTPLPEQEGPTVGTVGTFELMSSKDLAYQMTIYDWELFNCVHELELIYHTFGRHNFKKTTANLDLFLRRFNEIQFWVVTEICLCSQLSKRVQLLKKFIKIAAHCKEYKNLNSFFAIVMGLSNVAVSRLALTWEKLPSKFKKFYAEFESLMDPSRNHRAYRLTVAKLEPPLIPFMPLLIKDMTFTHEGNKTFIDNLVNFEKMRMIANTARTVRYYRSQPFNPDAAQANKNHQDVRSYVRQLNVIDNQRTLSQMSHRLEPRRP

[3] = target: Rap guanine nucleotide exchange factor 4 (Homo sapiens) (UniProt Q8WZA2); experiment: Confirmatory qHTS for antagonist of cAMP-regulated guanine nucleotide exchange factor 4 (EPAC2) (AID 1645885); further: nearly all actives have a fitted effect of over 25% in size; further: potency means the concentration at half of the fitted maximal effect; on activity change, negative = inhibition: on the % scale 0 is the no-effect control and ±100 the full control effect
[4] = target: Rap guanine nucleotide exchange factor 3 (Homo sapiens) (UniProt O95398); experiment: Counterscreen qHTS for antagonist of cAMP-regulated guanine nucleotide exchange factor 3 (EPAC1) (AID 1645888);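 further: fluorescence loss as bound BODIPY-GDP is released from Rap1B; % of control where 0% means no effect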
How it was run: (§1)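 Measured: fluorescence of BODIPY-GDP bound to Rap1B, which falls as exchange proceeds. Conditions include 50 uM competing GDP, 5 and 30 min reads, and a later cAMP challenge for antagonist detection.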

[5] = target: Rap guanine nucleotide exchange factor 3 (Homo sapiens) (UniProt O95398); experiment: Counterscreen qHTS for agonist of cAMP-regulated guanine nucleotide exchange factor 3 (EPAC1) (AID 1645889); further: % of control where 0% means no effect; nearly all actives have a fitted effect of over 40% in size
How it was run: as §1

Cc1ccc2nc(-c3ccc(NC(=O)CSc4nccc(=O)[nH]4)cc3)sc2c1
inactive: Potency [1] | Potency [2] | Potency [3] | Potency [4] | Potency [5]

Cc1cc(Br)cc(Cl)c1OC(=O)c1ccncc1
inactive: Potency [1] | Potency [2] | Potency [4] | Potency [5]
active: Potency [3] 37.9 µM

O=C(c1ccc(O)c(Br)c1)c1cc(Br)ccc1O
inactive: Potency [1] | activation [2] 3.68% [at 17.1 µM, percent relative to cAMP agonist control] | Potency [3] | activity change, negative = inhibition [4] -2.96% [at 30.8 µM] | activation [5] 26.8% [at 30.8 µM]

CCOc1ccc(-n2c(C)nc3cc(C(=O)NCc4ccc(C)cc4)ccc32)cc1
inactive: Potency [1] | Potency [2] | Potency [3] | Potency [4] | Potency [5]

NS(=O)(=O)c1ccc(CCNC(=O)Cc2ccc(S(=O)(=O)N3CCCC3)s2)cc1
inactive: Potency [1] | activation [2] 2.8% [at 17.1 µM, percent relative to cAMP agonist control] | Potency [3] | activity change, negative = inhibition [4] 7.67% [at 30.8 µM] | activation [5] 24% [at 30.8 µM]

C=CCc1ccccc1OCc1nc2ccccc2n1CC
inactive: Potency [1] | Potency [2] | Potency [3] | Potency [4] | Potency [5]

CC(Oc1ccc(Br)cc1)C(=O)NCC(c1cccs1)N1CCOCC1 (stereo not given)
inactive: Potency [1] | Potency [2] | Potency [3] | Potency [4] | Potency [5]

COC1=CC(=O)C(C2CC(=O)c3c(O)cc(O)cc3O2)=CC1=O (stereo not given)
inactive: Potency [1] | activation [2] 9.22% [at 17.1 µM, percent relative to cAMP agonist control] | Potency [3] | activity change, negative = inhibition [4] -16% [at 30.8 µM] | activation [5] 4.79% [at 30.8 µM]

O=C(N/N=C/c1ccccc1O)c1cccc(C(F)(F)F)c1
inactive: Potency [1] | activation [2] 5.14% [at 17.1 µM, percent relative to cAMP agonist control] | Potency [3] | activity change, negative = inhibition [4] -7.23% [at 30.8 µM] | activation [5] 8.8% [at 30.8 µM]

C=CCN1C(=O)/C(=C/c2ccc(OC(C)=O)c(OCC)c2[N+](=O)[O-])SC1=S
inactive: Potency [1] | activation [2] 0% [at 17.1 µM, percent relative to cAMP agonist control] | Potency [3] | activity change, negative = inhibition [4] 12.5% [at 30.8 µM] | activation [5] 52.7% [at 30.8 µM]

O=C1/C(=C/c2cccc(F)c2)SC(=S)N1NS(=O)(=O)c1ccccc1
inactive: Potency [1] | Potency [2] | Potency [3] | Potency [4] | Potency [5]

Cc1ccc(C)n1-c1ccc(C(=O)/C=C/N(C)C)cc1
inactive: Potency [1] | activation [2] 4.94% [at 17.1 µM, percent relative to cAMP agonist control] | Potency [3] | activity change, negative = inhibition [4] -17.3% [at 30.8 µM] | activation [5] 0.307% [at 30.8 µM]

CCOC(=O)C1=C(CC)OC(N)=C(C#N)C1c1ccc(F)cc1F (stereo not given)
inactive: Potency [1] | Potency [2] | Potency [3] | Potency [4] | Potency [5]

O=C(O)C(Cc1c[nH]c2ccccc12)NS(=O)(=O)c1cccc(Cl)c1Cl (stereo not given)
inactive: Potency [1] | Potency [2] | Potency [3] | Potency [4] | Potency [5]

COc1ccc(C(CCN(Cc2ccc(OC)c(OC)c2)C(C)=O)C(C)C)cc1 (stereo not given)
inactive: Potency [1] | Potency [2] | Potency [3] | Potency [4] | Potency [5]

COCCn1c(SCC(=O)c2c(C)[nH]c3ccccc23)nc2cc(C(=O)NC(C)C)ccc2c1=O
inactive: Potency [1] | Potency [2] | Potency [3] | Potency [4] | Potency [5]

Nc1ccc(C(=O)N/N=C/c2cn(Cc3ccccc3F)c3ccccc23)cc1
inactive: Potency [1] | activation [2] 7.25% [at 17.1 µM, percent relative to cAMP agonist control] | Potency [3] | activity change, negative = inhibition [4] 31.2% [at 30.8 µM] | activation [5] 39.9% [at 30.8 µM]

COc1cccc(C(=O)Nc2nnc(S(=O)(=O)Nc3cccc(C)c3)s2)c1
inactive: Potency [1] | Potency [2] | Potency [3] | Potency [4] | Potency [5]

O=C(NCc1ccco1)c1c2c(nc3ccccc13)CCC2
inactive: Potency [1] | activation [2] 6.94% [at 17.1 µM, percent relative to cAMP agonist control] | Potency [3] | activity change, negative = inhibition [4] -4.49% [at 30.8 µM] | activation [5] 26.4% [at 30.8 µM]

CCc1ccc(N(C(=O)c2csnn2)C(C(=O)NCc2ccccc2)c2ccco2)cc1 (stereo not given)
inactive: Potency [1] | Potency [2] | Potency [4] | Potency [5]
active: Potency [3] 16.9 µM

CCOC(=O)C1=C(C)OC(N)=C(C#N)C1c1cc2c(cc1Br)OCO2 (stereo not given)
inactive: Potency [1] | activation [2] -5.39% [at 17.1 µM, percent relative to cAMP agonist control] | Potency [3] | activity change, negative = inhibition [4] -23.2% [at 30.8 µM] | activation [5] 11% [at 30.8 µM]
